From ChEMBL document CHEMBL2218924, “A broad activity screen in support of a chemogenomic map for kinase signalling research and drug discovery” (Biochem J, 2013)

Key:
[1] = target: T1, CDK3/cyclin E (Homo sapiens) (UniProt P24864+O96020+Q00526); conditions: at 1 µM
[2] = target: T1, CDK3/cyclin E (Homo sapiens); conditions: at 10 µM
[3] = target: T2, Cyclin-dependent kinase 5/CDK5 activator 1 (Homo sapiens) (UniProt Q00535+Q15078); conditions: at 1 µM
[4] = target: T2, Cyclin-dependent kinase 5/CDK5 activator 1 (Homo sapiens); conditions: at 10 µM
Target sequence in this assay (Q00535 whole entry): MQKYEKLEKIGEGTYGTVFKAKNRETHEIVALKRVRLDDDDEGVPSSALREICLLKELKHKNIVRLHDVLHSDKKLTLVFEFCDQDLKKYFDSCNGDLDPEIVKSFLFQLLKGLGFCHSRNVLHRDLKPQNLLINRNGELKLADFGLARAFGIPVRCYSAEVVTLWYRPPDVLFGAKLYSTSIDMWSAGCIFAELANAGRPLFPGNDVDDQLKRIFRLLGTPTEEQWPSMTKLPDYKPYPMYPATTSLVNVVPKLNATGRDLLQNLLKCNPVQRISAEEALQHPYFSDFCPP
Target sequence in this assay (Q15078 99-307 partner limits assumed): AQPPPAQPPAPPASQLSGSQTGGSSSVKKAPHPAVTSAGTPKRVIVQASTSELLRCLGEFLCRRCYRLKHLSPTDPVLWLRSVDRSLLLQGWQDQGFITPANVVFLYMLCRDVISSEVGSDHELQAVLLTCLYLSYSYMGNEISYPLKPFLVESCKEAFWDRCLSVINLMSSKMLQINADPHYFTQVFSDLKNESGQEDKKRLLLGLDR

[5] = target: T2, Cyclin-dependent kinase 5/CDK5 activator 1 (Homo sapiens); conditions: at 1 µM; remark: listed apart in the source
[6] = target: T2, Cyclin-dependent kinase 5/CDK5 activator 1 (Homo sapiens); conditions: at 10 µM; remark: listed apart in the source
[7] = target: T3, CDK6/cyclin D3 (Homo sapiens) (UniProt P30281+Q00534); conditions: at 1 µM
[8] = target: T3, CDK6/cyclin D3 (Homo sapiens); conditions: at 10 µM
[9] = target: T4, Cyclin-dependent kinase 7/ cyclin H (Homo sapiens) (UniProt P51946+P50613); conditions: at 1 µM
[10] = target: T4, Cyclin-dependent kinase 7/ cyclin H (Homo sapiens); conditions: at 10 µM
[11] = target: T5, CDK9/cyclin T1 (Homo sapiens) (UniProt O60563+P50750); conditions: at 1 µM
[12] = target: T5, CDK9/cyclin T1 (Homo sapiens); conditions: at 10 µM
[13] = target: T6, Serine/threonine-protein kinase Chk1 (Homo sapiens) (UniProt O14757); conditions: at 1 µM
T6 sequence (whole entry): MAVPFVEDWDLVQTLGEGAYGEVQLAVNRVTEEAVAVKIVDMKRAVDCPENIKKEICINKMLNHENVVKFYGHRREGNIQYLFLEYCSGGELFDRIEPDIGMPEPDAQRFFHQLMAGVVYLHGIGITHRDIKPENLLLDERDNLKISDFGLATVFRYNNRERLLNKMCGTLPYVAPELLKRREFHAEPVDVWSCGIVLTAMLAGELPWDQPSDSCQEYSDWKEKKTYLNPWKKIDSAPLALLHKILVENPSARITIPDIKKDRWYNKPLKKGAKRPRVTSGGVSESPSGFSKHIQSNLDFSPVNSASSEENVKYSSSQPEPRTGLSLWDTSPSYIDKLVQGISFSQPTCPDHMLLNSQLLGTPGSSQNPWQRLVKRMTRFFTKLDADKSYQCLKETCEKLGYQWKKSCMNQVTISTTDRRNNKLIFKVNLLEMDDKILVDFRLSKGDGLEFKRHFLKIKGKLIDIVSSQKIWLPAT

[14] = target: T6, Serine/threonine-protein kinase Chk1 (Homo sapiens); conditions: at 10 µM
[15] = target: Serine/threonine-protein kinase Chk2 (Homo sapiens) (UniProt O96017); conditions: at 1 µM
Serine/threonine-protein kinase Chk2 (Homo sapiens), sequence (O96017 whole entry, canonical isoform): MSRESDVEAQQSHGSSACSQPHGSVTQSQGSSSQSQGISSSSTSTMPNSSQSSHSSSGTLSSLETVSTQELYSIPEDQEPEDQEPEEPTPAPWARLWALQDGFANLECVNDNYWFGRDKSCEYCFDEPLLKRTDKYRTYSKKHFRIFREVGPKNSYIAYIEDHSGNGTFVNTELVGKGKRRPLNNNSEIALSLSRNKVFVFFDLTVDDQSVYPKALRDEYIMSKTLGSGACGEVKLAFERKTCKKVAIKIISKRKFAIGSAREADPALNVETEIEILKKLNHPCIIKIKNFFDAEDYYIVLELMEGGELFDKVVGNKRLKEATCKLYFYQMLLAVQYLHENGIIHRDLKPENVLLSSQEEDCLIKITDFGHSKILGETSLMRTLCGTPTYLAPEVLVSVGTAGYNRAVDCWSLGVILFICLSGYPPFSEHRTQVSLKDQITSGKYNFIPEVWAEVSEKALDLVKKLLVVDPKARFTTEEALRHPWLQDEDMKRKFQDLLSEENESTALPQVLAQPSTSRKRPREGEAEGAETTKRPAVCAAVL

[16] = target: Serine/threonine-protein kinase Chk2 (Homo sapiens) (UniProt O96017); conditions: at 10 µM
[17] = target: Casein kinase I isoform gamma-1 (Homo sapiens) (UniProt Q9HCP0); conditions: at 1 µM
Casein kinase I isoform gamma-1 (Homo sapiens), sequence (Q9HCP0 whole entry, looked up, canonical isoform): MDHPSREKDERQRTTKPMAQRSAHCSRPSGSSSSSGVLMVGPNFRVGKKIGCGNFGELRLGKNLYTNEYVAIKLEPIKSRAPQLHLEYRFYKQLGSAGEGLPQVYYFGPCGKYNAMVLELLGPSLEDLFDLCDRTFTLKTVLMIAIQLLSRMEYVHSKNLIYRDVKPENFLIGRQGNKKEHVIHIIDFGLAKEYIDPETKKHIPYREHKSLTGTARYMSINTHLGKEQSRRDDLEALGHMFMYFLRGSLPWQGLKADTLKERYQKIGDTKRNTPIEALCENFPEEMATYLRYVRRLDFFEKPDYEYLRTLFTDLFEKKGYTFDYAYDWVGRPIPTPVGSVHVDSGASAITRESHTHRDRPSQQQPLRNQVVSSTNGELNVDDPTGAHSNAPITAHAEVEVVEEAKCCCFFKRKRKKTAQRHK

[18] = target: Casein kinase I isoform gamma-1 (Homo sapiens) (UniProt Q9HCP0); conditions: at 10 µM
[19] = target: Casein kinase I isoform delta (Homo sapiens) (UniProt P48730); conditions: at 1 µM
Casein kinase I isoform delta (Homo sapiens), sequence (P48730 whole entry, looked up, canonical isoform): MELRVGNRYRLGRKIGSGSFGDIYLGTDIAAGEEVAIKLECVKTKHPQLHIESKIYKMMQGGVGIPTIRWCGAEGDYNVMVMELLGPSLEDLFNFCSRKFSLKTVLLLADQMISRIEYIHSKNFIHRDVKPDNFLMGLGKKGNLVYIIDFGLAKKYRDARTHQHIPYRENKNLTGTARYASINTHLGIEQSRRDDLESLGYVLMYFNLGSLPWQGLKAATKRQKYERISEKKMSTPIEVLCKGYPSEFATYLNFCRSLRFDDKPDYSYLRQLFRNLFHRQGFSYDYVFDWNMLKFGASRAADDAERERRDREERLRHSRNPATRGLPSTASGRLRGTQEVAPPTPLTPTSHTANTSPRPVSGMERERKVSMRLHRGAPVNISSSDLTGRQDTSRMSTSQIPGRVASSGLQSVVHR

[20] = target: Casein kinase I isoform delta (Homo sapiens) (UniProt P48730); conditions: at 10 µM

T1 sequence (O96020 whole entry, looked up): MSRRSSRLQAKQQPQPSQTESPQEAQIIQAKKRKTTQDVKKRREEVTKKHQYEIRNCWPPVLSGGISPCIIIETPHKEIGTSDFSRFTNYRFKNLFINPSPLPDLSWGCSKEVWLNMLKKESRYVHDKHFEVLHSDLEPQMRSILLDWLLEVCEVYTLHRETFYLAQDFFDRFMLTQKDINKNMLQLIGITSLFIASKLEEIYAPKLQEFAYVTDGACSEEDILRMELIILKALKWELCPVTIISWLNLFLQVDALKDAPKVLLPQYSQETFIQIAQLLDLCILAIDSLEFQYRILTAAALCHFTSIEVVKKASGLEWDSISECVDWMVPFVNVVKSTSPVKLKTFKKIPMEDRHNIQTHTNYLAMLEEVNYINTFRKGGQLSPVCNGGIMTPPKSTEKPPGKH
T1 sequence (P24864 whole entry, looked up): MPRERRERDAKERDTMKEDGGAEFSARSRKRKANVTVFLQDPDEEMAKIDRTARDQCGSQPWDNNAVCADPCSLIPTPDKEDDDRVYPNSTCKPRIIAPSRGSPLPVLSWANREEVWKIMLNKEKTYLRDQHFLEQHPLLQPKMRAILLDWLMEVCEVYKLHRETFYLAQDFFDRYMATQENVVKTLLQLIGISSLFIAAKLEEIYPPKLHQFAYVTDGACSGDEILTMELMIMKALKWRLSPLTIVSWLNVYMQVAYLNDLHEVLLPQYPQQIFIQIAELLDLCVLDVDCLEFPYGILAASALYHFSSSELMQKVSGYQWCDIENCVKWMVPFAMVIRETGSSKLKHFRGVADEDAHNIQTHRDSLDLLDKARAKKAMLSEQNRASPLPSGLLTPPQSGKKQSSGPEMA
T1 sequence (Q00526 whole entry, looked up): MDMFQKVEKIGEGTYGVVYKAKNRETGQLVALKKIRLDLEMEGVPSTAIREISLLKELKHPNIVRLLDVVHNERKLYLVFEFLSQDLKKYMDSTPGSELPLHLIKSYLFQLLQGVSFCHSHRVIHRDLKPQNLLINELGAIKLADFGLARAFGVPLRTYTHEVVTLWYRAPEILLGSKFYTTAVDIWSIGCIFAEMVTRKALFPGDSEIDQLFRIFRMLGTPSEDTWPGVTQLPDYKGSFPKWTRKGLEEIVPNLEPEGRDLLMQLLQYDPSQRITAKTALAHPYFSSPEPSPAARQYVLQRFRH

SMILES	residual activity [1] [%]	residual activity [2] [%]	residual activity [3] [%]	residual activity [4] [%]	residual activity [5] [%]	residual activity [6] [%]	residual activity [7] [%]	residual activity [8] [%]	residual activity [9] [%]	residual activity [10] [%]	residual activity [11] [%]	residual activity [12] [%]	residual activity [13] [%]	residual activity [14] [%]	residual activity [15] [%]	residual activity [16] [%]	residual activity [17] [%]	residual activity [18] [%]	residual activity [19] [%]	residual activity [20] [%]
Cc1cc2ncc(-c3ccccc3)nc2cc1C	96	90	102	94	93	110	107	88	102	97	105	85	94	92	84	89	93	87	87	55
Cn1cnc2cc3c(Nc4cccc(Br)c4)ncnc3cc21	102	81	96	104	98	90	99	92	84	102	108	93	95	92	89	56	84	81	87	64
CCC(=O)Nc1ccc2ncnc(Nc3cccc(Br)c3)c2c1	101	78	102	113	79	101	84	81	86	95	102	86	85	87	95	87	87	95	97	100
CC#CC(=O)Nc1cc2c(Nc3ccc(F)c(Cl)c3)ncnc2cn1	97	86	90	89	82	103	96	86	82	108	97	96	89	98	99	108	89	95	93	106
Nc1ccc2ncnc(NCCc3ccc(Oc4ccccc4)cc3)c2c1	107	90	99	85	123	98	114	96	98	85	94	107	94	72	52	17	87	82	77	53
Oc1ccc(-c2nc(-c3ccc(F)cc3)c(-c3ccncc3)[nH]2)cc1	109	93	105	91	127	99	123	109	104	102	94	65	103	92	89	68	82	59	7	-1
N#C/C(=C(\N)Sc1ccc(N)cc1)c1ccccc1C(F)(F)F	96	86	90	92	110	100	98	88	102	94	81	96	90	86	94	81	103	87	87	82
